PubChem BioAssay
Calls of active or inactive are those of the source. Unless noted, the rule behind the calls is not given here.

Legend:
[1] = test system: Wnt5a (protein binding on small-molecule microarray); assay: Wnt5a binders on small-molecule microarray, primary screen, biophysical, 635/667 nm fluorescence (AID 1142); conditions: 635 nm fluorescence, higher = more signal;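 note: fluorescence read at 667 nm with signal to noise per printed feature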
[2] = cell viability in Huh7 cells, primary screen, cytotoxicity control for HCV replication inhibitor project, CellTiter-Glo luminescence, basal, 48 h (AID 1143); conditions: Huh7 HCV replicon, higher = more signal, called active from +8 up or from −8 down;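 note: Huh7 hepatoma cells carrying a hepatitis C replication reporter with no stimulus; test concentration not given here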
[3] = P. aeruginosa biofilm formation inhibitors, primary screen, PAO1 strain, BacTiter-Glo luminescence, LB-PBS (AID 1144); conditions: 12 h, higher = more signal
[4] = CREB reporter modulators without forskolin, primary screen, cell-based, PC12, CRE-LacZ reporter, unstimulated (AID 1145); conditions: no forskolin, luminescence, 4.5 h, higher = more signal, called active from +8 up or from −8 down
[5] = CREB reporter modulators under forskolin, primary screen, cell-based, PC12, CRE-LacZ reporter, forskolin-stimulated (AID 1146); conditions: luminescence, 4.5 h, higher = more signal, called active from +8 up or from −8 down;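 note: PC12 cells with 6xCRE LacZ reporter stimulated by forskolin 10 µM; beta-galactosidase reporter signal reflecting CREB driven transcription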
[6] = biological target: Streptavidin (Streptomyces avidinii) (UniProt P22629); assay: streptavidin binders on small-molecule microarray, primary screen, artefact control for SMM compound annotation, biophysical, 635/667 nm fluorescence (AID 1147); conditions: streptavidin binding, higher = more signal;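 note: signal reflects streptavidin binding to arrayed compounds as a control protein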
[7] = small-molecule binders of probe aInhba, primary screen, biochemical, small-molecule microarray, 635/667 nm fluorescence (AID 1148); conditions: higher = more signal;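 note: score merges 667nm spot fluorescence with signal-to-noise for antibody binding to printed compounds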
Torsin-1A (Homo sapiens) [8] = biological target: Torsin-1A (Homo sapiens) (UniProt O14656); assay: torsin A binders from cell lysate, primary screen, small-molecule microarray, wild-type, 635/667 nm (AID 1149); conditions: COS7 hTOR1A-WT lysate, 635 nm fluorescence, higher = more signal
Torsin-1A (Homo sapiens) [9] = biological target: Torsin-1A (Homo sapiens) (UniProt O14656); assay: small-molecule binders of mutant TOR1A in lysate, primary screen, cell lysate, small-molecule microarray, COS7 lysate, 635/667 nm fluorescence (AID 1150); conditions: COS7 hTOR1A mutant lysate, 635 nm fluorescence, higher = more signal;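 note: score pools 667 nm emission and signal to noise measuring lysate protein binding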
[10] = test system: Sonic hedgehog protein (Shh); assay: small-molecule binders of Shh protein, primary screen, biochemical, small-molecule microarray, 635/667 nm fluorescence (AID 1151); conditions: small-molecule microarray binding, 635 nm fluorescence; higher = more signal;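 note: Shh protein binding to compounds spotted on small-molecule microarray slides; score combines spot fluorescence intensity with signal-to-noise across triplicate slides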
[11] = E. coli DRC41 culture turbidity changes, primary screen, E. coli filamentation inducer project, strain DRC41, OD650, 48 h (AID 1152);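 note: E. coli MC1000 strain DRC41 lacking acrAB efflux pump and sulA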; conditions: E. coli DRC41 (acrAB sulA), higher = more signal, called active from +8 up or from −8 down
[12] = small-molecule binders of probe aLefty1, primary screen, biochemical, small-molecule microarray, 635/667 nm fluorescence (AID 1153); conditions: higher = more signal;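 note: score merges spot fluorescence with signal-to-noise ratio from the scanned slide images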
[13] = PSAC antagonists in infected red cells, primary screen, cell-based, P. falciparum Indochina, OD700, 1 h (AID 1154); conditions: P. falciparum Indochina infected RBC osmotic lysis, higher = more signal, called active from +8 up or from −8 down
[14] = PSAC antagonists in infected red cells, primary screen, cell-based, P. falciparum Indochina, OD700, 2 h (AID 1155);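 note: lysis reports solute entry through the parasite surface anion channel PSAC; channel blockers reduce lysis of infected cells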; conditions: P. falciparum Indochina infected erythrocytes, osmotic lysis OD700; higher = more signal, called active from +8 up or from −8 down
[15] = osmotic lysis modulators in infected erythrocytes, primary screen, PSAC antagonist project, cell-based, P. falciparum Indochina, OD700, 3 h (AID 1156); conditions: higher = more signal, called active from +8 up or from −8 down
[16] = PSAC antagonists in infected red cells, primary screen, cell-based, P. falciparum Indochina, OD700, 18 h (AID 1157); conditions: P. falciparum Indochina infected erythrocytes, osmotic lysis OD700, 18 h; higher = more signal, called active from +8 up or from −8 down
[17] = modulators of S6 phosphorylation in cells, primary screen, cell-based, A549, cytoblot, luminescence, serum-stimulated (AID 1158); conditions: A549 phospho-S6 cytoblot, 5 h, higher = more signal;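 note: serum-stimulated A549 lung adenocarcinoma cells; signal is phosphorylated S6 detected by cytoblot immunostaining with HRP secondary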
[18] = biological target: NADPH oxidase 2 (Homo sapiens) (UniProt P04839); assay: NOX2-dependent H2O2 signal modulators, primary screen, NOX inhibitor project, cell-based, HEK293-NOX2, PMA-stimulated, Amplex Red fluorescence (AID 1159); conditions: 45 min, higher = more signal, called active from +8 up or from −8 down; note: test concentration not given here
[19] = biological target: NADPH oxidase 4 (Homo sapiens) (UniProt Q9NPH5); assay: NOX4-dependent H2O2 signal modulators, primary screen, NOX inhibitor project, cell-based, HEK293-NOX4, tetracycline-induced, Amplex Red fluorescence (AID 1160); conditions: 45 min, higher = more signal, called active from +8 up or from −8 down
[20] = biological target: NADPH oxidase 5 (Homo sapiens) (UniProt Q96PH1); assay: NOX5-dependent H2O2 signal modulators, primary screen, NOX inhibitor project, cell-based, HEK293-NOX5, Amplex Red fluorescence (AID 1161); conditions: HEK293-NOX5, ionomycin, 45 min, higher = more signal
Sequence of NADPH oxidase 5 (Homo sapiens) (Q96PH1 whole entry, looked up): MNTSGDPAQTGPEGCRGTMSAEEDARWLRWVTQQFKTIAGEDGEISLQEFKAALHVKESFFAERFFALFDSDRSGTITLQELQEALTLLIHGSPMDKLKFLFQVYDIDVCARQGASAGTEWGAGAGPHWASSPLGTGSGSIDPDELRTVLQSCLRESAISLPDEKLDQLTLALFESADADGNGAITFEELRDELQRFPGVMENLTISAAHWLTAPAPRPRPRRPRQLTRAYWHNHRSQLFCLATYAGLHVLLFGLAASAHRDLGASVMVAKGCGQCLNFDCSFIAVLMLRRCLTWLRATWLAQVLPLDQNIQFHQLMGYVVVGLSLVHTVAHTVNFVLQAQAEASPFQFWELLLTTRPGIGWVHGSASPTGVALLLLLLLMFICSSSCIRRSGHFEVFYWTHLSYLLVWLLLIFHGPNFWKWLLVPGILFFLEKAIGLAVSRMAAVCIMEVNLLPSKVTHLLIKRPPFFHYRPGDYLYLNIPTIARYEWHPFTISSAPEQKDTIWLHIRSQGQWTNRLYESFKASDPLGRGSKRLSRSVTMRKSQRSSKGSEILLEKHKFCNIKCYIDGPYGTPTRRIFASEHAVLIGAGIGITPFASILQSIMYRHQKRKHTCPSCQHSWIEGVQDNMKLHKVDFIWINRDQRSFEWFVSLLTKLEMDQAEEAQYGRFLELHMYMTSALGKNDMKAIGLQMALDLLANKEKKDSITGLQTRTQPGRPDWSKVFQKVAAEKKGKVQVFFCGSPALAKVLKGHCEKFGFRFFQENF

Sequence of Streptavidin (Streptomyces avidinii) (P22629 whole entry, looked up): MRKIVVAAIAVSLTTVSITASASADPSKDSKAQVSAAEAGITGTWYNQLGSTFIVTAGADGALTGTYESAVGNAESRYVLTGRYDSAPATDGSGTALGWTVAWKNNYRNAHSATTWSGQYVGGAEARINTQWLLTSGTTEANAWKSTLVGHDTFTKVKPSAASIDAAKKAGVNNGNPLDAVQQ
Sequence of NADPH oxidase 2 (Homo sapiens) (P04839 whole entry, looked up): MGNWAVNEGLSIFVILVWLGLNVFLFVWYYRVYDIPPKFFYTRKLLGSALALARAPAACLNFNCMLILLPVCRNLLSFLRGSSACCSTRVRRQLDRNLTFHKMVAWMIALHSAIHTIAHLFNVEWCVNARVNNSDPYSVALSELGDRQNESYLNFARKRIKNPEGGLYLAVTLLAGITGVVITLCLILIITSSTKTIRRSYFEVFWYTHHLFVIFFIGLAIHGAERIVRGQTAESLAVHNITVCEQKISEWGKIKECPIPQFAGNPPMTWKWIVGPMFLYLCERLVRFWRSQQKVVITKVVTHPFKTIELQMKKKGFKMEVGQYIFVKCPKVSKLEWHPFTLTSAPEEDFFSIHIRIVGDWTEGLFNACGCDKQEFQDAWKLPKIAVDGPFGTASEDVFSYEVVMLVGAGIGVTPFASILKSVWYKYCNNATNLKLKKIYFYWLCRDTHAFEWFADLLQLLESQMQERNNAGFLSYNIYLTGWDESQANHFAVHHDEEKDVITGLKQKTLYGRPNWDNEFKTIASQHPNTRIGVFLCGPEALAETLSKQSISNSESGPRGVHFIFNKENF
Sequence of NADPH oxidase 4 (Homo sapiens) (Q9NPH5 whole entry, looked up): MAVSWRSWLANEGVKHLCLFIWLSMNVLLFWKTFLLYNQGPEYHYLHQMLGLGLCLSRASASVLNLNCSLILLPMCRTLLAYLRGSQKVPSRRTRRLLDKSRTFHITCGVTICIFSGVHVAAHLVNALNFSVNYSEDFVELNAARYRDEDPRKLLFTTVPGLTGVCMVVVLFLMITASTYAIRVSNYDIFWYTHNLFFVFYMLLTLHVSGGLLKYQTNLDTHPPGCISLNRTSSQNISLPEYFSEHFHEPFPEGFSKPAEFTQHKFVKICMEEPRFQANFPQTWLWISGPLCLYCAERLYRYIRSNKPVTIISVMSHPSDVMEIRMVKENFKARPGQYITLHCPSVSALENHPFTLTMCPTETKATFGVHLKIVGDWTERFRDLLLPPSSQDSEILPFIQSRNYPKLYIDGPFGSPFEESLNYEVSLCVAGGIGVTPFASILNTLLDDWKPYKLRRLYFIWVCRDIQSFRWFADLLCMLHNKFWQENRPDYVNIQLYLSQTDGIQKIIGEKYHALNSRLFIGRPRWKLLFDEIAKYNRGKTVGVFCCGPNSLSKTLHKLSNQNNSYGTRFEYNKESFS
Sequence of Torsin-1A (Homo sapiens) (O14656 whole entry, looked up): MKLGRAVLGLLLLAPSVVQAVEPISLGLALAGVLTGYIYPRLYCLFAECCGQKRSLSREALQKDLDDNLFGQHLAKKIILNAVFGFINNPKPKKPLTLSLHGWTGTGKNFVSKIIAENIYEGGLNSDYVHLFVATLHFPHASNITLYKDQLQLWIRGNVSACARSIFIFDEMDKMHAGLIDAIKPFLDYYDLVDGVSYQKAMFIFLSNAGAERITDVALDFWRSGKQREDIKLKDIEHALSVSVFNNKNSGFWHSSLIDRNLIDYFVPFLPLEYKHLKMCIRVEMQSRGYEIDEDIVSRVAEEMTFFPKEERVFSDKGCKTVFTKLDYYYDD

SMILES | composite z-score [1] | z-score [2] | z-score [3] | z-score [4] | z-score [5] | composite z-score [6] | composite z-score [7] | composite z-score (Torsin-1A (Homo sapiens) [8]) | composite z-score (Torsin-1A (Homo sapiens) [9]) | composite z-score [10] | z-score [11] | composite z-score [12] | z-score [13] | z-score [14] | z-score [15] | z-score [16] | z-score [17] | z-score [18] | z-score [19] | z-score [20]
COCCCNC(=O)[C@@]1(Cc2ccccc2)N=C(c2ccc(OCCCO)cc2)O[C@H]1c1ccccc1 | 1.3 | -1.99 (inactive) | 0.669 (inactive) | -0.0249 (inactive) | -0.437 (inactive) | 2.34 | 0.786 | 0.268 | 1.16 | 0.0157 | -0.146 (inactive) | 0.39 | 19.7 (active) | 3.35 (inactive) | -0.321 (inactive) | 0.32 (inactive) | -0.628 | -0.981 (inactive) | 1.11 (inactive) | 1.86
CCCC=C(CCC)[C@@H](NC(=O)Oc1ccc(F)cc1)c1ccc(C(=O)OC)cc1 | 0.0931 | -3.08 (inactive) | -0.135 (inactive) | 0.194 (inactive) | 1.43 (inactive) | 1.55 | 0.329 | -0.0302 | 0.262 | -0.69 | -0.755 (inactive) | 0.221 | 0.454 (inactive) | 1.34 (inactive) | -1.54 (inactive) | 1.35 (inactive) | 0.298 | -0.395 (inactive) | -1.17 (inactive) | -0.592
COCC(=C=CC[C@@H](O)c1ccccc1OCCO)C[C@@H](O)c1cc(Cl)cc(Cl)c1O | 0.539 | -1.54 (inactive) | 0.112 (inactive) | 15.6 (active) | 0.789 (inactive) | 0.394 | -0.0112 | 1.66 | 1.04 | 2.07 | -0.397 (inactive) | 0.086 | 20.5 (active) | 4.9 (inactive) | 0.392 (inactive) | 0.945 (inactive) | 0.35 | -0.19 (inactive) | -0.894 (inactive) | -2.07
CC1CC/C=C\[C@H]2OC34C=CCN(C(C)(C)C)C(=O)[C@H]3N(CCCCCCO)C(=O)[C@@H]4C2C(=O)O1 (stereo not given in full) | -0.293 | 0.553 (inactive) | 0.0917 (inactive) | 0.74 (inactive) | -0.21 (inactive) | -0.727 | -0.224 | -0.67 | -0.433 | 0.611 | 0.0837 (inactive) | -0.0501 | 0.375 (inactive) | 0.794 (inactive) | 0.39 (inactive) | 0.771 (inactive) | -0.0989 | 0.959 (inactive) | -0.0389 (inactive) | 1.77
[N-]=[N+]=NCc1ccccc1[C@@H]1OC(c2ccc(OCCCO)cc2)=N[C@]1(Cc1ccccc1N=[N+]=[N-])C(=O)N1CCOCC1 | 1.11 | -1.61 (inactive) | 0.103 (inactive) | 1.78 (inactive) | -0.514 (inactive) | 1.57 | 0.636 | 0.308 | 0.898 | -0.284 | -0.66 (inactive) | 0.628 | 16.9 (active) | 3.7 (inactive) | 1.17 (inactive) | 1.01 (inactive) | 0.37 | -1.31 (inactive) | 1.23 (inactive) | 1.4
[N-]=[N+]=Nc1ccccc1C[C@@]1(C(=O)NCCN2CCOCC2)N=C(c2ccc(OCCCO)cc2)O[C@@H]1c1ccccc1 | 0.785 | -3.8 (inactive) | -0.49 (inactive) | -0.435 (inactive) | -1.61 (inactive) | 0.302 | 0.258 | 0.304 | 0.617 | 0.721 | 1.06 (inactive) | 0.234 | 28.8 (active) | 24.3 (active) | 2.41 (inactive) | 5.39 (inactive) | 0.368 | -0.57 (inactive) | 1.25 (inactive) | 0.589
[N-]=[N+]=NCc1ccccc1[C@@H]1OC(c2ccc(OCCCO)cc2)=N[C@]1(CCS(=O)(=O)c1ccccc1)C(=O)NCc1ccccc1 | 0.88 | -1.86 (inactive) | 0.0656 (inactive) | 0.614 (inactive) | -1.66 (inactive) | 1.09 | 1.09 | 0.248 | 0.467 | 1.4 | -0.665 (inactive) | 1.43 | 16.4 (active) | 2.27 (inactive) | 1.75 (inactive) | 0.814 (inactive) | -0.0212 | -1.04 (inactive) | 0.0609 (inactive) | -0.898
CC(C)(C)OC(=O)CC[C@]1(C(=O)NCC(O)CO)COC(c2ccc(OCCCO)cc2)=N1 (stereo not given in full) | -0.05 | -0.0229 (inactive) | -0.904 (inactive) | -0.412 (inactive) | -0.0431 (inactive) | 0.873 | -0.003 | 0.746 | 2.65 | -1.31 | -0.0886 (inactive) | 0.149 | 5.77 (inactive) | 0.645 (inactive) | 0.639 (inactive) | 0.619 (inactive) | 0.0272 | -2.16 (inactive) | -0.351 (inactive) | -0.519
